HCMV antiviral: human cytomegalovirus inhibition | 410,000 compounds, 4.5% hits | HFF cells, HCMV-luciferase reporter, 72 h; stronger effect = lower value | activity change, negative = inhibition, % at 57.5 µM; in the data active = activity change below about -60%; inconclusive = no clear call, values can overlap the other calls; inactive = above about -39%
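Cell-based, HFFs, 1000 cells/well, 16 h 37C; cpds in DMSO + HCMV-luc, MOI 1 PFU/cell; 72 h 37C; OneGlo luminescence after 5 min RT; norm. to buffer vs Salinomycin 10uM.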
VACV mCherry inh: inhibitors of vaccinia virus infection (mCherry reporter signal). Vaccinia virus mCherry reporter infection, fluorescence. Potency, µM (series often up to 36.5 µM), for the others: at the highest dose activity change, negative = inhibition, most hits filed as inhibitors. AID 720579. 310,000 compounds, 0.63% hits; calls by dose curve; tested in A549 cells; note: potency is the fitted concentration of half-maximal effect; nearly all actives have a fitted effect of over 35% in size
Marburg entry inh: Marburg virus entry inhibition; Potency, µM (top dose mostly 37.8 µM), for inactives: at the top dose activity change, negative = inhibition, most hits filed as inhibitors; Marburg virus pseudotyped entry inhibition, cell reporter; 300,000 compounds, 1.8% hits; calls by dose curve; tested in HEK293 cells; note: potency is the fitted concentration of half-maximal effect
LASV entry inh: Lassa virus entry inhibition; Potency, µM (highest dose often 37.9 µM), for the others: top-dose activity change, negative = inhibition, most hits filed as inhibitors; Lassa virus pseudotype entry inhibition, cell reporter; 300,000 compounds, 1.2% hits; calls by dose curve; tested in HEK293 cells; note: potency is the fitted concentration of half-maximal effect; nearly all actives have a fitted effect of over 50% in size
VACV Venus inh: inhibitors of vaccinia virus (Venus reporter); Vaccinia virus Venus reporter expression, fluorescence; Potency, µM (series often up to 36.5 µM), for inactives: at the top dose activity change, negative = inhibition, usual class: inhibitors; 330,000 compounds, 0.46% hits; calls by dose curve; tested in A549 cells; note: potency is the fitted concentration of half-maximal effect; nearly all actives have a fitted effect of over 30% in size
FMDV antiviral: foot and mouth disease virus antiviral activity; Potency, µM (series often up to 57.9 µM), inactives show at the highest dose activity change, negative = inhibition, actives largely listed as inhibitors; 410,000 compounds, 1.2% hits; FMDV antiviral cell-based qHTS; calls by dose curve; tested in HEK293T cells; note: read-out not given here; potency is the fitted concentration of half-maximal effect; nearly all actives have a fitted effect of over 45% in size
Active calls of the source: *; i = inactive; ? = inconclusive; . = no result shown; [ ] = another dose, or the depositor's remark. This is a sample that favours compounds with a hit; in the whole collection about 6.5% have one here. % is set by controls: 0 for no effect and ±100 for the full control effect.

SMILES | HCMV antiviral | VACV mCherry inh | Marburg entry inh | LASV entry inh | VACV Venus inh | FMDV antiviral
CCCS(=O)(=O)c1c(S(=O)(=O)CCC)c2cc(-c3ccncc3)ccn2c1C(=O)OC | 160 | -13% | 5.6µM* | 0% | -12% | 23%
O=C(NC(=O)c1cc([N+](=O)[O-])ccc1Cl)C1=C(N2CCCC2)COC1=O | -25 | ? | . | . | -23% | 20µM*
O=C1C(Br)=C(c2ccccc2)C(c2ccccc2)=C1c1ccccc1 | . | -7% | ? | ? | -10% | 3.5µM*
COc1cc2[nH]c(=O)n(CCCC(=O)NCCc3ccccc3)c(=O)c2cc1OC | 8 | -26% | ? | 1.4µM* | -21% | -7%
CCCN1CCC(=O)N([C@H](CSc2ccccc2)c2ccccc2)CC1 | -102* | i | . | . | -5% | 62%
CCOc1cccc(C2c3c(oc4ccc(F)cc4c3=O)C(=O)N2c2cc(C)ccn2)c1 (stereo not given) | 5 | -11% | -9%[46.1 µM] | 11%[46.1 µM] | -9% | -6%
COCCNC(=O)Cn1c(=O)n(CCCC(=O)NCc2ccc3c(c2)OCO3)c(=O)c2sccc21 | -2 | -4% | ? | 4.5µM* | 1% | 5%
O=C(c1cccc(Cl)c1)N1c2nc(-c3ccco3)nn2C2(CCCCC2)[C@@H]2CCCC[C@@H]21 | -28 | -7% | -12%[46.1 µM] | 18%[46.1 µM] | -14% | -7%
CCn1c(-c2ccc(N)cc2)nc2ccccc21 | 161 | i | . | . | -14% | 16%
O=C(O)C#CC(=O)O | . | i | . | . | -13% | .
O=[N+]([O-])c1ccc(N2CCN(Cc3ccc4c(c3)OCO4)CC2)nc1 | 12 | ? | ? | ? | -14% | ?
NC(N)=N/N=C/c1ccc(N(c2ccccc2)c2ccccc2)cc1 | -98* | ? | . | . | 10µM* | 32µM*
CC(C)NC(=S)N/N=C/c1ccc(N2CCOCC2)cc1 | -1 | . | . | . | . | -26%
COc1cc(=O)n2c(c1C(=O)NCc1ccco1)CCN(Cc1cccc(C(F)(F)F)c1)CC2 | . | -8% | . | . | -3% | -8%
CC1CCN(C(=O)C2CCN(S(=O)(=O)c3cc(Cl)ccc3Cl)CC2)CC1 | -87* | 2% | -9%[46.1 µM] | ? | -4% | -19%
CCNC(=S)Nc1ccc(Cl)cc1Cl | -65* | -24% | 0% | ? | -12% | 3%
COc1ccccc1NC(=O)c1cnc(SCC(=O)NCC2CCCO2)n(C)c1=O (stereo not given) | 36 | -11% | ? | ? | -10% | 25µM*
N#CC(c1ccccc1)c1ccc2c(C(F)(F)F)cc(C(F)(F)F)nc2n1 (stereo not given) | -104* | -13%[1.46 µM] | 7.1µM* | 11µM* | 1% | ?
Cc1ccc(NC(=O)Cn2c(=O)n(Cc3ccco3)c(=O)c3sc4ccccc4c32)c(C)c1 | -2 | -6% | -5%[46.1 µM] | 5%[46.1 µM] | -20% | -3%
O=C(CC1CCCC1)Nc1ccc(Cl)c(S(=O)(=O)N2CCOCC2)c1 | ? | ? | ? | 2.8µM* | -26% | 32µM*
COc1ccc(C(=O)NC(=S)NNC(=O)c2cnccn2)cc1 | -85* | -15% | ? | -40% | -14% | 8%
O=C(Nc1ccc(N2CCC(N3CCCCC3)CC2)c(C(=O)O)c1)c1ccccc1 | 13 | -4% | . | -2%[46.1 µM] | -2% | -19%
Cc1ccc(-c2nnc(SCC(=O)N(CC(C)C)c3c(N)n(Cc4ccccc4)c(=O)[nH]c3=O)n2N)cc1 | 10 | -2% | 11% | 11% | -15% | -8%
COc1ccccc1-c1c(C)nn2c(-c3ccccc3)cc(-c3ccccc3)nc12 | -28 | -12% | ? | -1%[46.1 µM] | -9% | -22%
Nc1ccc(C2(c3ccc(N)cc3)c3ccccc3C(=O)c3ccccc32)cc1 | 11 | -28% | ? | ? | -11% | -8%
SMILES | HCMV antiviral | VACV mCherry inh | Marburg entry inh | LASV entry inh | VACV Venus inh | FMDV antiviral
COc1ccc2c(c1)CCc1cnc(-n3ncc(C(=O)NCCCN4CCOCC4)c3C)nc1-2 | . | ? | . | . | -21% | -4%
Cc1ccsc1/C=C1\CCC(C2CCCC2)C1=O (stereo not given) | -1 | -12% | 7.9µM* | ? | -11% | -43%
COc1ccc2cc(C(N)=O)/c(=N\NC(=O)c3ccccc3)oc2c1 | 23 | . | . | . | . | 10%
CC(=O)N1CCN(c2ccc(NCc3ccccc3)cc2)CC1 | -13 | . | 0% | 9% | . | 0%
Cc1ccnc(NC(c2cccc(O)c2)c2ccc3ccc(C)nc3c2O)c1 (stereo not given) | 9 | -15% | 3%[46.1 µM] | -9%[46.1 µM] | -7% | -17%
CC(C)CC(N)c1csc(NC(=O)c2cc(C(C)(C)C)nn2Cc2ccccc2)n1 (stereo not given) | -96* | 11µM* | . | . | 13µM* | ?
CCCC[C@]12Cc3cc(C#N)ccc3[C@H](O1)c1c(cc(C)n(-c3ccccc3)c1=O)O2 | . | . | -14%[14.2 µM] | . | . | .
CC1(C)CC(=Cc2ccccc2[N+](=O)[O-])C(=O)c2ccccc21 | 12 | -18% | . | . | -17% | 5%
CCCCC[n+]1cccc2c3ccccc3ccc21 | -95* | . | . | . | . | ?
CN(C)C(=O)C(OC(=O)c1ccc2c(c1)CCCC2)c1ccccc1 (stereo not given) | -14 | -20% | ? | ? | -10% | -12%
O=S1CCCS[C@@H]1c1cccnc1 (stereo not given in full) | . | . | -8% | . | . | .
COc1cccc(/C=C2\SC(=O)N(CC(=O)NC3C=CS(=O)(=O)C3)C2=O)c1 (stereo not given) | -69* | . | . | . | . | -29%
O=C(NCCC1=CCCCC1)c1cc(S(=O)(=O)N2CCOCC2)c(Cl)cc1Cl | -6 | -5% | 28% | -8% | -22% | -19%
CC(C)=CCCC(C)=CCN1C(=O)[C@@]2(C[C@@H](C)C[C@@H](C)O2)c2ccccc21 | . | . | -7%[14.2 µM] | . | . | .
Cn1cc(NC(=O)CCl)cn1 | -84* | ? | ? | ? | ? | ?
N=c1c2c(ncn1Cc1ccco1)Oc1c(ccc3ccccc13)C2c1ccccc1 (stereo not given) | -38 | -30% | ? | ? | ? | -25%
CC(C)C[C@@H](COc1ccccc1)N1CCN(Cc2ccccc2)CCC1=O | -102* | -21% | . | . | -3% | -14%
O=C1c2ccccc2NC(c2ccc(-c3ccc(Br)cc3)o2)N1O (stereo not given) | -72* | . | ? | -7% | . | -16%
CC[C@H](C)[C@@H]1OC(=O)[C@@H](C)[C@@H](CC)NC(=O)[C@H](C)N(C)C(=O)C(C)(C)C(=O)C(C)NC(=O)[C@H](Cc2ccccc2)N(C)C(=O)[C@H](C(C)C)N(C)C(=O)CNC(=O)[C@H](CC(C)C)N(C)C(=O)CNC1=O (stereo not given in full) | . | 2µM* | . | . | 2.2µM* | 0%
CCOc1ccc2nc(N3C(=O)/C(=C/c4ccc(Cl)cc4)NC3=S)sc2c1 | -19 | i | -5% | 28% | 2% | 20%
Cc1cc(/C=C2\SC(=Nc3ccccc3)NC2=O)c(C)n1-c1ccc(S(N)(=O)=O)cc1 | -96* | . | 8.9µM* | ? | ? | ?
CCCc1nc2ccccc2c(C(=O)OC(C)C(=O)NCc2ccc3c(c2)OCO3)c1CC (stereo not given) | -35 | ? | ? | -21% | 10µM* | ?
Cc1ccc(NC(=O)CCCN2C(=O)C(c3ccccc3)Oc3cccnc32)c(C)c1 (stereo not given) | ? | -12% | . | . | -25% | -12%

Screens (PubChem BioAssay)
